These results are taken from PubChem BioAssay AID689 (Sanford-Burnham Center for Chemical Genomics, 2007).

By inhibition is commonly meant the relative decrease from the control value, in per cent.

Out of some 62,000 compounds screened, about 80 (0.1%) were called active. Not all results are given here. Results with a measured potency or affinity are listed apart. Unmarked numbers belong to inactive results. How the calls were made is not given here.

The target in the assay is Ephrin type-A receptor 4 (Mus musculus) (UniProt Q03137). Kind of assay: EphA4 ligand-binding antagonists – biochemical, colorimetric, mouse EphA4, primary screen (AID 689). The settings on record: EphA4-AP binding to KYL peptide, pNPP A405, at 10 µM, stronger effect = higher value.
Chain of Ephrin type-A receptor 4 (Mus musculus) (Q03137 whole entry, looked up): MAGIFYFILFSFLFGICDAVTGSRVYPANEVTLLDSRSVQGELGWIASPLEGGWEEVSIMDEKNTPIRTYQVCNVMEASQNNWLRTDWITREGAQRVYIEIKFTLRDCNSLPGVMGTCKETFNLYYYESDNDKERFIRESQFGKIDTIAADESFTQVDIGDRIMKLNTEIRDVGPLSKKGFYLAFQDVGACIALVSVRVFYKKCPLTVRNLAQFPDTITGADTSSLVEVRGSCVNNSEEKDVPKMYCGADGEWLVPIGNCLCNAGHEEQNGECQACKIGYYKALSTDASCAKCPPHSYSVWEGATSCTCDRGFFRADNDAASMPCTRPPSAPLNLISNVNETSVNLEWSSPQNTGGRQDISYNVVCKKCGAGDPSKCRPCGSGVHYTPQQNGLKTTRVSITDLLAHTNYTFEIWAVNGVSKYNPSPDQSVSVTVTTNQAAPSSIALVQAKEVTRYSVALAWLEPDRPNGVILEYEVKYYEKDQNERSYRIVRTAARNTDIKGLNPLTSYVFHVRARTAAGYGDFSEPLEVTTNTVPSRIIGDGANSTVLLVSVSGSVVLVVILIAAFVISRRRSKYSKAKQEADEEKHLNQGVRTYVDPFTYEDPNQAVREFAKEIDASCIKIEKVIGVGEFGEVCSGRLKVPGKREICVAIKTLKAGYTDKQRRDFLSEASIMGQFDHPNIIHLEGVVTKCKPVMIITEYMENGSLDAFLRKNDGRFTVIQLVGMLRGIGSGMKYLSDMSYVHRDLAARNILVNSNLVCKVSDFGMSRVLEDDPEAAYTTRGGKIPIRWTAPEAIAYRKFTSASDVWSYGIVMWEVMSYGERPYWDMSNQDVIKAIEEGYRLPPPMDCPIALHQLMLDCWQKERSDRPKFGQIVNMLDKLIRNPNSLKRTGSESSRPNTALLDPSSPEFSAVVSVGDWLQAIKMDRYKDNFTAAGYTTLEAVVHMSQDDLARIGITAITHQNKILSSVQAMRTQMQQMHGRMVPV
With `Cn1c(=O)[nH]c(=O)c2c1nc(CN1CCN(c3cccc(Cl)c3)CC1)n2CCN1CCOCC1`, the inhibition was 8.6%.
As for `O=C(c1sc2ccccc2c1Cl)N(Cc1ccco1)C1CCS(=O)(=O)C1` (stereo not given), the figure is -4.2%; as for `COc1ccccc1C1C(C(N)=O)=C(C)Nc2nc(-c3ccccc3Cl)nn21` (stereo not given), -24.8%; as for `Cc1cc(C=C2C(=O)N(C)C(=O)N(C)C2=O)c(C)n1C`, 3.4% [this sample at 5 µg/mL].
For `Cc1cc(/C=C2\SC(=S)NC2=O)c(C)n1C1CC1`, the inhibition was 9.1%.
As for `O=C(c1ccccc1)N1CCN(C(=O)C23CC4CC(CC(C4)C2)C3)CC1`, the figure is -9.8%; as for `O=C1c2ccccc2NC(c2ccc(Cl)c(Cl)c2)N1Cc1ccccc1` (stereo not given), 7.9% [this sample at 5 µg/mL]; as for `Cc1ccc(C)c(S(=O)(=O)Nc2ccccc2)c1`, 5.9% [this sample at 5 µg/mL].
As for `CCOc1cc(C(=S)N2CCOCC2)ccc1OS(=O)(=O)c1ccc(NC(C)=O)cc1`, the inhibition is -6.9%.
For the compound `Cc1cccc(C)c1NC(=O)CSc1nnc(-c2ccoc2C)n1C`, the inhibition is -4.3%.
For `Cc1occc1-c1nnc(SCC(=O)c2c[nH]c3ccccc23)n1C` the value was 0.9%.
With `Cn1c(SCC(=O)NC2CCCC2)nc2cccnc21`, the inhibition was -0.5%.
Take `Cc1c(C(=O)NCCc2ccccc2)oc2ccc(S(=O)(=O)N3CCC4(CC3)OCCO4)cc12`: the inhibition was -4.2%.
As for `COc1ccc(CNC(=O)c2ccc(S(=O)(=O)N3CCCC3)cc2)cc1OC`, the figure is -5.4%.
As for `Cc1cc2cc(CNC(=O)C3CC3)ccc2n1C`, the figure is -5.8%; as for `COc1ccccc1NC(=O)Cc1csc(N)n1`, 3.7%.
As to `CCCCN(CCCC)c1nc2ccccc2nc1C(C#N)C(=O)NCCCOC` (stereo not given), the inhibition is 13.6%.
Turning to `CCCCN(C)C/C(O)=C(\C#N)c1nc(-c2ccccc2)cs1`, the inhibition was -4.9%.
Consider `Cc1c(NC(=O)c2ccc(CSc3ccc(Cl)cc3)cc2)c(=O)n(-c2ccccc2)n1C`, for which the inhibition is -7.2% [this sample at 5 µg/mL].
As for `Cc1ccc2c3c1C(=O)C(=O)N3C(C)(C)CC2C` (stereo not given), the inhibition is -4.8%.
On to `O=C(COc1ccc(Cl)cc1)N(c1ccccc1)c1ccccc1`, for which the inhibition was 5.1% [this sample at 5 µg/mL].
`Cc1cccc(OCC(=O)N/N=C/c2cn[nH]c2-c2ccc(Cl)c(Cl)c2)c1`: the inhibition was -6.5%.
As for `CCOC(=O)c1c(C)nc2c(c1-c1ccccc1)C(=O)c1ccccc1-2`, the figure is -4.1%.
As for `CCOC(=O)c1ccc(COC(=O)c2ccc3c(c2)-c2ccccc2C3=O)cc1`, the figure is -10.7%; as for `CC(CCc1ccccc1)NC(=O)c1cncc(Br)c1` (stereo not given), 1.4%.
For the compound `CCOC(=O)c1c(C)oc2c1c(C=NCC1CCCO1)c(O)c1ccccc12` (stereo not given), the inhibition is -5.6%.
Regarding `CCOC(=O)c1c(C)oc2c1c1c(c3ccccc32)OCN(Cc2ccccn2)C1`, the inhibition is 4.9%.
For `Cn1c(NCc2c[nH]c3ccccc23)nc2ccccc21` the value was -8.4%; for `CCOC(=O)c1csc(NC(=O)CSc2nnnn2CC)n1`, -8.3%; for `Cc1ccc(S(=O)(=O)N2CCSC2c2ccco2)cc1` (stereo not given), -2%.
For `CCOCCCn1c(SCC(=O)NCc2ccco2)nc2c(sc3ccccc32)c1=O`, the inhibition was 7.8%.
With `Cc1ccc2ccc(C(Nc3ccccn3)c3ccccc3)c(O)c2n1` (stereo not given), the inhibition was 18.4%.
As for `Oc1c(C(Nc2ccccn2)c2ccccn2)ccc2cccnc12` (stereo not given), the figure is 6.9%; as for `CC(=NCCc1ccccc1)C1=C(O)CCC1=O`, -2.3%; as for `COc1ccccc1NC(=O)CSc1nnc(-c2ccco2)n1Cc1ccco1`, -25.5%.
For `COc1cccc(-c2nnc3sc(-c4ccccn4)nn23)c1` the value was -6.2%; for `Cn1c(=O)oc2cc(S(=O)(=O)N3CCN(c4cccc(Cl)c4)CC3)ccc21`, -5.3%; for `Cc1ccc(/C=C2\SC(=S)N(Cc3ccccc3)C2=O)o1`, -10.8%.
With `O=C1/C(=C/c2ccc(I)o2)SC(=S)N1Cc1ccccc1`, the inhibition is -12.6% [this sample at 5 µg/mL].
As for `O=C(c1coc(=O)c(Br)c1)N1CCCc2ccccc21`, the figure is 21.7%; as for `CC1(C)CC(NC(=O)c2coc(=O)c(Br)c2)CC(C)(C)N1`, -9.8%.
As for `O=C(CSCc1ccccc1Cl)NNC(=S)Nc1ccccc1`, the figure is -12.3%; as for `COc1cc(/C=C2/SC(=S)N(CC(=O)Nc3cccc(C(=O)O)c3)C2=O)cc(OC)c1OC`, -3.5% [this sample at 5 µg/mL].
For the compound `O=C1/C(=C/c2ccc(F)cc2)SC(=S)N1Nc1ncc(C(F)(F)F)cc1Cl`, the inhibition was -6.5%.
Take `COc1cc(/C=C2\SC(=S)N(Nc3ncc(C(F)(F)F)cc3Cl)C2=O)ccc1O`: the inhibition is 46.2%.
For `CCOc1cc(/C=C2\SC(=S)N(Nc3ccccc3)C2=O)ccc1O` the value was 16.9%; for `CC(=O)NCCNC(=O)[C@H](Cc1ccccc1)NC(=O)c1cccs1`, -9%; for `CC1CC(C)CN(CC(C)(C)NS(=O)(=O)c2ccc(Cl)cc2)C1` (stereo not given), -13.3%.
For `CC(C)C1Cc2c(C#N)c(N)n(C)c(=S)c2CO1` (stereo not given) the value was -8%; for `CCC1(C)Cc2c(C#N)c(N)sc(=S)c2CO1` (stereo not given), 44.1%; for `O=C1NC(=S)N(c2ccc(F)cc2)C(=O)C1=Cc1ccc([N+](=O)[O-])s1`, 31.5% [this sample at 5 µg/mL].
On to `CCSc1nnc(-c2ccncc2)o1`, for which the inhibition was -3%.
With `O=C(O)CSc1nnc(-c2ccccc2)o1`, the inhibition is -16.7%.
For the compound `COC(=O)c1cccnc1NC(=S)NNC(=O)c1ccncc1`, the inhibition is 1.4%.
`O=C1N=C(c2ccccc2)S/C1=C\c1cccs1`: the inhibition was 5.5%.
For `CC1=NN(c2ccc(Br)cc2)C(=O)/C1=C/c1cccs1` the value was -1.8%.
As for `CCCCC(=O)Nc1cccc(NC(=O)c2ccc(Br)cc2)c1`, the figure is -0.2%.
`Cc1cc(C)c2nc(N3CCN(C)CC3)c(C#N)cc2c1`: the inhibition was 8.1%.
Regarding `Cc1cc(C)c2nc(N3CCCN(C(=O)c4cnccn4)CC3)c(C#N)cc2c1`, the inhibition is 11.5%.
For `Cc1ccc(N2CCCn3c2nc2c3c(=O)n(CCN3CCOCC3)c(=O)n2C)cc1` the value was -11%; for `N=c1oc2ccccc2cc1-c1nc2ccccc2c(=O)[nH]1`, 5.9%.
For `O=C(/C=C/c1ccc(OCc2ccccc2)cc1)c1cccc(Br)c1` the value was 14.7% [this sample at 5 µg/mL]; for `O=C(/C=C/c1ccc(OCc2ccccc2)cc1)c1ccc(Br)cc1`, -5.6% [this sample at 5 µg/mL].
For `CC(C)(C)C1=C(C#N)C(c2ccc3c(c2)OCO3)C(C#N)=C(N)O1` (stereo not given) the value was 5%.
With `CCC1=NN2C(=N)/C(=C/c3ccc(OCc4ccccc4)cc3)C(=O)N=C2S1`, the inhibition was 0.6% [this sample at 5 µg/mL].
